PubChem BioAssay AID1728 (National Center for Advancing Translational Sciences (NCATS), 2009)
This is one part of the list. Records with an inconclusive call do not appear. Active and inactive are the calls of the source. Calls follow the shape of the dose curve; as a rule, active = well fitted curve in the direction sought with a large enough effect; inconclusive = small, poorly fitted or top-dose-only effect, or another doubt; inactive = no such curve, though single readings can be large or run the other way.

What follows are molecules tested against RAF proto-oncogene serine/threonine-protein kinase (Homo sapiens) (UniProt P04049) (assay: Assay for Inhibitors of the ERK Signaling Pathway using a Homogeneous Screening Assay: c-Raf Inhibition). Conditions: homogeneous biochemical assay; series mostly up to 76.9 µM; activity change, negative = inhibition: at the top concentration.
Text: qHTS Assay for Inhibitors of the ERK Signaling Pathway using a Homogeneous Screening Assay
NIH Chemical Genomics Center [NCGC]
NIH Molecular Libraries Screening Centers Network [MLSCN]
Assay Submitter (PI): Dr. Wei Zheng, NCGC/NIH
The Ras/extracellular-signal-regulated kinase (ERK) mitogen activated protein (MAP) kinase signaling pathway (ERK1/2 cascade) plays is a key role in transmitting signals from the cell surface to the nucleus (Nishida and Gotoh 1993; Chang and Karin, 2001). The cascade is initiated by the small G-protein Ras, which recruits Raf […], where activation occurs. Alternatively, this pathway can be activated by elevating intracellular cAMP.
Activation of the ERK pathway is essential in increased cell division and cell survival. Sustained and constitutive activation of the ERK pathway, however, has been linked to uncontrolled cell proliferation, increased cell survival, and tumor progression. Thus, the ERK has been as an attractive target for cancer chemotherapy in the past few years (Sebolt-Leopold and Herrera, 2004). […]
The HTRF kinase assay (components supplied as kit by Cisbio) was chosen for the EGFR and EGFR mutant enzyme assays that applied the time resolved fluorescence resonance energy transfer (TR-FRET) principle. […]

RAF proto-oncogene serine/threonine-protein kinase (Homo sapiens), sequence (P04049 whole entry, looked up): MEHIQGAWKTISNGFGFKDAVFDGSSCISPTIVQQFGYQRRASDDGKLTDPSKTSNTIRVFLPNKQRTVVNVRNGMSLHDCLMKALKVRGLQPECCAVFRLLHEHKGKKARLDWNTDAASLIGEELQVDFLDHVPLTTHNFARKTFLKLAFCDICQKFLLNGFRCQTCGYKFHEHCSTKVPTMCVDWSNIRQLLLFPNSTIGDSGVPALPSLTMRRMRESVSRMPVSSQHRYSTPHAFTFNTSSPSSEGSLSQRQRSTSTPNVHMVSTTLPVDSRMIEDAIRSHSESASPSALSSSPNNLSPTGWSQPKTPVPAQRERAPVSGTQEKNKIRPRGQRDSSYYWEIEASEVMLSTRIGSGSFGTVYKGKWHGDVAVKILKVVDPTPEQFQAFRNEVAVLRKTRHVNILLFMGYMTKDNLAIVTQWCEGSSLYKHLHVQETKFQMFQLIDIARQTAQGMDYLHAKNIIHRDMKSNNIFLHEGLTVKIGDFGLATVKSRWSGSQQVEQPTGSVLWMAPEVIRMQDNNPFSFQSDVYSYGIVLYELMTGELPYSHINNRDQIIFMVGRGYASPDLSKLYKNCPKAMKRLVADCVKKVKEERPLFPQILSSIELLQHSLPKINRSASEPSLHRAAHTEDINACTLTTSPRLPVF

Compound	activity change, negative = inhibition
O=[N+]([O-])c1ccccc1N/N=C1\CCc2ccccc21	-15.1% (inactive)
CN(C)c1ccc(Nc2c3c4c(cccc4n(C)c2=O)C(=O)c2ccccc2-3)cc1	-9.46% (inactive)
